PubChem BioAssay (NCI)
This is part of a sample that, as a whole, favours compounds with a hit. Of some 83,000 tested, about 20% had one in any assay.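 Single-concentration screen, 48 h exposure, 96-well plates. Endpoint: percent growth. Below 10 = active.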 Active and inactive are the calls of the source.

Legend:
Assay in all cases: NCI-60 one-dose screen, 48 h (100 = growth as untreated, 0 = no growth, -100 = all killed)
Conditions in all cases: 10 µM unless noted
DU-145 prostate = test system: DU-145 prostate
K-562 leukemia = test system: K-562 leukemia
MALME-3M melanoma = test system: MALME-3M melanoma
MDA-MB-231 breast = test system: MDA-MB-231 breast
RXF 393 renal = test system: RXF 393 renal
SF-268 CNS = test system: SF-268 CNS
SF-295 CNS = test system: SF-295 CNS
SF-539 CNS = test system: SF-539 CNS
UACC-257 melanoma = test system: UACC-257 melanoma
M14 melanoma = test system: M14 melanoma

Measured: growth

CNc1cc2nc3cc(NC)c(C)cc3cc2cc1C
inactive: DU-145 prostate 18.5% | K-562 leukemia 21.1% | MALME-3M melanoma 41.3% | MDA-MB-231 breast 28.7% | RXF 393 renal 11.9% | SF-268 CNS 11.3% | SF-295 CNS 10% | SF-539 CNS 10.4% | UACC-257 melanoma 29.2% | M14 melanoma 24.8%

Cc1nc2sc(C(=O)Nc3cccc4c3OCCO4)c(N)c2cc1C(C)O (stereo not given)
inactive: DU-145 prostate 47.7% | K-562 leukemia 13.3% | MALME-3M melanoma 47.1% | MDA-MB-231 breast 39.9% | SF-268 CNS 49.9% | SF-295 CNS 10.9% | UACC-257 melanoma 55.7% | M14 melanoma 37.5%
active: RXF 393 renal -5.15% | SF-539 CNS 4.07%

CCCCCn1cnc2c(=S)nc[nH]c21
inactive: DU-145 prostate 124% | K-562 leukemia 97.9% | MALME-3M melanoma 111% | MDA-MB-231 breast 131% | RXF 393 renal 160% | SF-268 CNS 124% | SF-295 CNS 119% | SF-539 CNS 91% | UACC-257 melanoma 131% | M14 melanoma 120%

CCNS(=O)(=O)c1ncnc2nc[nH]c12
inactive: DU-145 prostate 102% | K-562 leukemia 109% | MALME-3M melanoma 116% | MDA-MB-231 breast 119% | RXF 393 renal 122% | SF-268 CNS 132% | SF-295 CNS 109% | SF-539 CNS 95.9% | UACC-257 melanoma 126% | M14 melanoma 119%

CCCCOc1ccc(NC(=O)n2nc(NC(C)=O)c3cc(NC(C)=O)ccc32)cc1
inactive: DU-145 prostate 94.6% | K-562 leukemia 33.7% | MALME-3M melanoma 93.3% | MDA-MB-231 breast 105% | RXF 393 renal 95.6% | SF-268 CNS 127% | SF-295 CNS 84% | SF-539 CNS 95% | UACC-257 melanoma 112% | M14 melanoma 95.2%

CCCCN(CCCC)Cc1c(C)[nH]c2cc(OC)ccc2c1=O
inactive: DU-145 prostate 106% | K-562 leukemia 98% | MALME-3M melanoma 98% | MDA-MB-231 breast 104% | RXF 393 renal 108% | SF-268 CNS 95.5% | SF-295 CNS 98.3% | SF-539 CNS 110% | UACC-257 melanoma 94.5% | M14 melanoma 102%

Oc1ccccc1N=Cc1c(O)ccc2ccccc12
inactive: DU-145 prostate 82.3% | K-562 leukemia 80.3% | MALME-3M melanoma 82.9% | MDA-MB-231 breast 57% | RXF 393 renal 79.2% | SF-268 CNS 78.4% | SF-295 CNS 53.9% | SF-539 CNS 80% | UACC-257 melanoma 93.2% | M14 melanoma 62.7%

Cn1c2c(Cl)c(Cl)ccc2c2ccn3c(=O)c4ccccc4nc3c21
inactive: DU-145 prostate 120% | K-562 leukemia 109% | MALME-3M melanoma 102% | MDA-MB-231 breast 99.5% | RXF 393 renal 117% | SF-268 CNS 105% | SF-295 CNS 102% | SF-539 CNS 95.7% | UACC-257 melanoma 97% | M14 melanoma 101%

CC#CC#Cc1cccc(=O)o1
inactive: DU-145 prostate 100% | K-562 leukemia 73.8% | MALME-3M melanoma 78.9% | MDA-MB-231 breast 45% | RXF 393 renal 47.3% | SF-268 CNS 50.4% | SF-295 CNS 96.1% | SF-539 CNS 76.4% | UACC-257 melanoma 72.6% | M14 melanoma 74.9%

C=C1CC[C@@H]2[C@](C)(COC(C)=O)[C@H](OC(C)=O)CC[C@@]2(C)[C@@H]1CC(NCc1ccc(F)cc1)C1=CCOC1=O (stereo not given in full)
inactive: DU-145 prostate 69.8% | K-562 leukemia 18.8% | MALME-3M melanoma 65.1% | MDA-MB-231 breast 60.9% | RXF 393 renal 80.6% | SF-268 CNS 62.6% | SF-295 CNS 96.1% | SF-539 CNS 64.4% | UACC-257 melanoma 45.8% | M14 melanoma 37.3%

Nc1cc(O)cc2cccnc12
inactive: DU-145 prostate 107% | K-562 leukemia 88% | MALME-3M melanoma 89.8% | MDA-MB-231 breast 78.5% | RXF 393 renal 135% | SF-268 CNS 107% | SF-295 CNS 95.4% | SF-539 CNS 101% | UACC-257 melanoma 91.2% | M14 melanoma 83.8%

O=C(O)c1cccnc1Br
inactive: DU-145 prostate 129% | K-562 leukemia 109% | MALME-3M melanoma 109% | MDA-MB-231 breast 107% | RXF 393 renal 121% | SF-268 CNS 110% | SF-295 CNS 96.1% | SF-539 CNS 91.9% | UACC-257 melanoma 106% | M14 melanoma 99.7%

OCC1C2C=CC(C2)C1CO (stereo not given)
inactive: DU-145 prostate 106% | K-562 leukemia 112% | MALME-3M melanoma 105% | MDA-MB-231 breast 103% | RXF 393 renal 113% | SF-268 CNS 106% | SF-295 CNS 104% | SF-539 CNS 126% | UACC-257 melanoma 101% | M14 melanoma 99.9%

OC(c1cc(-c2ccccc2)nc2ccc(Cl)cc12)C1CCCCN1 (stereo not given)
active: K-562 leukemia -18.4% | MALME-3M melanoma -41.3% | MDA-MB-231 breast -30.5% | M14 melanoma -66.3%
inactive: DU-145 prostate 60.1% | RXF 393 renal 56.3% | SF-268 CNS 60.7% | SF-295 CNS 96.2% | SF-539 CNS 67.5% | UACC-257 melanoma 70.9%

CC[C@H](Nc1ncnc(N)c1C(N)=O)c1nc2cccc(NCc3ccc(C(=O)NO)cc3)c2c(=O)n1-c1ccccc1
inactive: DU-145 prostate 97.6% | K-562 leukemia 55.6% | MALME-3M melanoma 67.2% | MDA-MB-231 breast 83.8% | RXF 393 renal 55.2% | SF-268 CNS 90.1% | SF-295 CNS 93.2% | SF-539 CNS 75.1% | UACC-257 melanoma 63.4% | M14 melanoma 95.9%

CCOC(=O)c1cnc2cc(Cl)c(F)cc2c1Nc1cccc(NS(C)(=O)=O)c1
inactive: DU-145 prostate 101% | K-562 leukemia 91.4% | MALME-3M melanoma 112% | MDA-MB-231 breast 80.6% | RXF 393 renal 89.3% | SF-268 CNS 90.1% | SF-295 CNS 93.7% | SF-539 CNS 89.2% | UACC-257 melanoma 118% | M14 melanoma 113%

COc1c(Cl)cc(Cl)cc1Cl
inactive: DU-145 prostate 111% | K-562 leukemia 96.2% | MALME-3M melanoma 143% | MDA-MB-231 breast 92.2% | RXF 393 renal 121% | SF-268 CNS 107% | SF-295 CNS 103% | SF-539 CNS 111% | UACC-257 melanoma 122% | M14 melanoma 116%

O=C1Nc2c(ccc(Cl)c2Cl)/C1=C/c1cc(Br)c(O)c(Br)c1
inactive: DU-145 prostate 84.6% | K-562 leukemia 51.8% | MALME-3M melanoma 29.4% | MDA-MB-231 breast 74.8% | RXF 393 renal 75.9% | SF-268 CNS 75.7% | SF-295 CNS 13.4% | SF-539 CNS 51.6% | UACC-257 melanoma 40% | M14 melanoma 33.2%

NS(=O)(=O)c1ccc(Nc2nc3n[nH]c(Nc4ccccc4)c3c(=O)[nH]2)cc1
inactive: DU-145 prostate 102% | K-562 leukemia 96% | MALME-3M melanoma 103% | MDA-MB-231 breast 97.7% | RXF 393 renal 115% | SF-268 CNS 97% | SF-295 CNS 102% | SF-539 CNS 97.1% | UACC-257 melanoma 97% | M14 melanoma 94.2%

CCCCCCNC(=O)Oc1ccc(/C(=C(\C)c2ccccc2)c2ccc(OCCN(CC)CC)cc2)cc1
active: K-562 leukemia 2.08% | UACC-257 melanoma -1.51% | M14 melanoma -40.1%
inactive: DU-145 prostate 87.7% | MALME-3M melanoma 33% | MDA-MB-231 breast 68.9% | RXF 393 renal 32.7% | SF-268 CNS 55.8% | SF-295 CNS 83.1% | SF-539 CNS 50%

c1ccc2c(Nc3cccc4ccccc34)cccc2c1
inactive: DU-145 prostate 86.4% | K-562 leukemia 11.2% | MALME-3M melanoma 50% | MDA-MB-231 breast 46% | RXF 393 renal 83.8% | SF-268 CNS 72.7% | SF-295 CNS 69.1% | SF-539 CNS 56.9% | UACC-257 melanoma 80.3% | M14 melanoma 30.3%

C=C(C[n+]1ccccc1)[C@@H]1CC[C@]2(C(=O)OC)CC[C@]3(C)[C@H](CC[C@@H]4[C@@]5(C)CC[C@H](O)C(C)(C)[C@@H]5CC[C@]43C)[C@@H]12
inactive: DU-145 prostate 114% | K-562 leukemia 95.7% | MALME-3M melanoma 103% | MDA-MB-231 breast 114% | RXF 393 renal 106% | SF-268 CNS 97% | SF-295 CNS 103% | SF-539 CNS 91.2% | UACC-257 melanoma 100% | M14 melanoma 102%

N#Cc1c(N)nc(N)nc1Nc1ccc(Br)cc1
inactive: DU-145 prostate 98.7% | K-562 leukemia 99% | MALME-3M melanoma 107% | MDA-MB-231 breast 87.3% | RXF 393 renal 94.3% | SF-268 CNS 92.5% | SF-295 CNS 91% | SF-539 CNS 89.6% | UACC-257 melanoma 92% | M14 melanoma 163%

Cn1c2ccccc2c2c3[nH]c(=O)[nH]c(=O)c3c3c4ccccc4n(C)c3c21
active: RXF 393 renal 6.48%
inactive: DU-145 prostate 29.2% | K-562 leukemia 56.1% | MALME-3M melanoma 20% | MDA-MB-231 breast 46% | SF-268 CNS 32.4% | SF-295 CNS 69.6% | SF-539 CNS 39.5% | UACC-257 melanoma 78.1% | M14 melanoma 31.8%

CCN(CC)CC(C)Nc1ccc([N+](=O)[O-])c2sc3ccccc3c(=O)c12 (stereo not given)
active: K-562 leukemia -14.2% | MALME-3M melanoma -6.6% | UACC-257 melanoma -10.4%
inactive: DU-145 prostate 27.6% | MDA-MB-231 breast 51.5% | RXF 393 renal 32.4% | SF-268 CNS 27.3% | SF-295 CNS 25% | SF-539 CNS 29.5% | M14 melanoma 44.9%

C[C@H](CCC(=O)O)[C@H]1CC[C@H]2[C@@H]3CC[C@@H]4/C(=C\c5ccco5)C(=O)/C(=C\c5ccco5)C[C@]4(C)[C@H]3CC[C@]12C
inactive: DU-145 prostate 66.5% | K-562 leukemia 30% | MALME-3M melanoma 58.1% | MDA-MB-231 breast 107% | RXF 393 renal 45.1% | SF-268 CNS 80.6% | SF-295 CNS 70.6% | SF-539 CNS 76.3% | UACC-257 melanoma 51.6% | M14 melanoma 52.5%

O=c1c2c3c(sc2n2c(CCl)nnc2n1Cc1ccccc1)CCCC3
active: DU-145 prostate -11.9% | K-562 leukemia -65.2% | MALME-3M melanoma -71.4% | MDA-MB-231 breast -60.2% | RXF 393 renal -39.1% | SF-268 CNS -59.2% | SF-539 CNS -85.5% | UACC-257 melanoma -53.6% | M14 melanoma -49.9%
inactive: SF-295 CNS 126%
